This is a sample that favours compounds with a hit; in the whole collection about 19% have one here.
TDP1 cell noCPT: qHTS for Inhibitors of human tyrosyl-DNA phosphodiesterase 1 (TDP1): qHTS in cells in absence of CPT | Potency, µM (titrated, usually from 46.2 µM), for the others: at the top dose activity change, negative = growth inhibition, most hits filed as inhibitors | DT40 Tdp1-/- hTDP1 cells, no CPT, ATP luminescence, 48 h | AID 686978, 2013 | actives 15% (n = 420,000); note: potency is the fitted concentration of half-maximal effect; nearly all actives have a fitted effect of over 55% in size
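Cells were dispensed at 400 per well, compounds added by pin tool, plates incubated ≥48 hr at 37 °C, then CellTiter-Glo added for 30 min at room temperature before luminescence reading. Line: DT40 Tdp1-/- complemented with hTDP1; camptothecin omitted.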
IL-1B inflam inh: blocks inflammasome-driven IL-1 beta release; actives 4.7% (n = 360,000); activity change, % at 57.5 µM; THP-1 LPS/ATP IL-1B secretion, AlphaLISA, 16 h; active compounds read low; in the data active = activity change below about -50%; inconclusive = mostly about -30% to -49%
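Secreted IL-1B measured by AlphaLISA bead assay after 16 h compound exposure of THP-1 cells; compounds (final up to 57.5 uM) added 1 h before LPS (250 ng/mL) and ATP (1.25 mM) stimulation; lower signal means less secretion.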
HT1080 IDH1KD tx: kills HT-1080 cells with IDH1 knockdown | HT-1080 IDH1 knockdown viability, ATP luminescence, 48 h | Potency, µM (titrated, usually from 46.1 µM), without a hit: top-dose activity, negative = toxicity, usual class: cytotoxic | actives 2% (n = 360,000);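 note: potency is the fitted concentration of half-maximal effect; 0% = DMSO wells and -100% = cell-free medium wells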
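Luminescent ATP read-out (CellTiter-Glo, 10 min at room temperature) after 48 h compound exposure at 37 °C gave viability of IDH1-knockdown HT-1080 cells. Activity was normalised to DMSO and cell-free wells, then fitted as concentration-response curves.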
TDP1 cell CPT: growth inhibition of DT40 Tdp1-/-;hTDP1 cells with camptothecin (screen for TDP1 inhibitors). chicken DT40 Tdp1-/-;hTDP1 cells + 20 nM CPT, ATP luminescence, 48 h. AID 686979. actives 12% (n = 420,000). Potency, µM (series often up to 46.2 µM), for inactives: at the highest dose activity change, negative = growth inhibition, usual class: inhibitors; note: potency is the fitted concentration of half-maximal effect; nearly all actives have a fitted effect of over 55% in size
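Chicken DT40 Tdp1-/- cells complemented with human TDP1, 400 cells/well, exposed to compounds plus 20 nM camptothecin for at least 48 h at 37 C; viability read as ATP content by CellTiter-Glo luminescence.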
HT1080NT lethal: kills 2HG-producing HT-1080-NT fibrosarcoma cells | Potency, µM (series often up to 46.1 µM), for inactives: at the highest dose activity, negative = less viability, usual class: cytotoxic | HT-1080-NT fibrosarcoma viability, CellTiter-Glo ATP luminescence, 48 h | actives 1.6% (n = 360,000) | AID 686970;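 note: NT is the 2HG producing partner of a matched IDH1 knockdown line; potency is the fitted concentration of half-maximal effect; 0% = DMSO-treated cells and -100% = media-only wells without cells; nearly all actives have a fitted effect of over 55% in size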
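HT-1080-NT fibrosarcoma cells (2HG-overproducing), 750 cells/well in RPMI with 5% FBS, dosed after 2 h and incubated 48 h at 37C. CellTiter-Glo luminescence normalized to DMSO and no-cell wells; concentration-response curves fitted and classed.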
The depositor's hits bear a star; ? = inconclusive; nt = not tested or not shown. Unless noted, calls come from the whole dose curve; as a rule, active = well fitted curve in the direction sought with a large enough effect; inconclusive = small, poorly fitted or top-dose-only effect, or another doubt; inactive = no such curve, though single readings can be large; an effect the other way counts as inactive or inconclusive. Unless noted, % is set by controls: 0 for no effect and ±100 for the full control effect.

SMILES | TDP1 cell noCPT | IL-1B inflam inh | HT1080 IDH1KD tx | TDP1 cell CPT | HT1080NT lethal
Cc1sc2ccccc2[n+]1CCCC[n+]1c(C)sc2ccccc21 | 2.5µM* | nt | nt | 4.5µM* | nt
Cc1ccccc1OC(C)C(=O)Nc1ccc2c(c1)OCCO2 (configuration not stated) | 4% | -7 | 1% | -13% | 5%
O=C(/C=C/c1ccc(Cl)cc1Cl)N1CCN(c2ccccc2[N+](=O)[O-])CC1 | ? | -60* | -28% | 7% | -15%
Cc1cccc(-n2ncc(C(=O)N3CCN(C4CCCCC4)CC3)c2C2CCN(C(=O)OC(C)(C)C)CC2)c1 | 21µM* | nt | nt | 16µM* | nt
Cc1cc(C)c(/C=C/c2onc(C)c2S(=O)(=O)N2CCC(C(=O)Nc3ccc(Cl)c(C(F)(F)F)c3)CC2)c(C)c1 | 5.8µM* | nt | nt | 4.1µM* | nt
COC(=O)[C@H]1[C@@H]2C[C@H]3c4[nH]c5ccccc5c4CCN3C[C@@H]2CC[C@@H]1O | -15% | nt | nt | 9% | nt
COc1ccc(NC(=O)CN(C)S(=O)(=O)c2ccc3[nH]c4c(c3c2)CCCC4)cc1OC | 16µM* | nt | nt | ? | nt
Cc1cccc(N2CCN(C(=O)c3ccc4ccccc4c3)CC2C)c1 (configuration not stated) | ? | ? | 1% | ? | -6%
CC(C)CC(=O)NC(=S)Nc1ccc(S(=O)(=O)NC(C)(C)C)cc1 | 23µM* | -6 | -12% | ? | -15%
CCOC(=O)N1CCN(S(=O)(=O)c2ccc3c(c2)SCC(=O)N3)CC1 | ? | 12 | -7% | ? | -11%
O=c1c2cc(-c3ccccc3)sc2ncn1/N=C/c1ccco1 | -15% | -19 | 9% | -2% | 14%
O=C1OC[C@H]2CCCN2C(=O)[C@@H](CC(=O)N(CCO)Cc2ccccc2)C/C=C\C[C@H]1Cc1ccc(F)cc1 | 18µM* | -23 | -4% | 13µM* | 2%
COc1ccc(/C=C/c2nc(C#N)c(N3CCC(C)CC3)o2)cc1OC | 23µM* | nt | nt | 16µM* | nt
CC1=C(C(=O)N2CCOCC2)CC(CC(=O)NC2CCCC2)C(=O)N1Cc1ccccc1 (configuration not stated) | -11% | 19 | 8% | 6% | 3%
CCc1nc(N2CCCCC2C)c2oc3ccccc3c2n1 (configuration not stated) | 26µM* | 26 | ? | 29µM* | ?
CCCCCn1cnc2c(sc3nc4c(cc32)CSC(C)(C)C4)c1=O | 10µM* | 9 | -2% | ? | -9%
CC(C)c1ccc(C2(C)NC(=O)N(CC(=O)N3CCN(C(=O)c4cccs4)CC3)C2=O)cc1 (configuration not stated) | -13% | 7 | -3% | -29% | -4%
COC(=O)c1ccc(NC(=O)CCc2c(C)nn(-c3ccc(N4CCOCC4)nn3)c2C)cc1 | -28% | nt | nt | -14% | nt
CC(C)(C)c1[nH]nc2c1C(c1cccnc1)C(C#N)=C(N)O2 (configuration not stated) | -9% | ? | 3% | -2% | 8%
N#Cc1ccc(NC(=S)NC(=O)C2CC2)cc1 | ? | 6 | -3% | 0% | -2%
Cc1cccc(C(=O)Nc2ccc(C(=O)OCc3cc(=O)n4c(C)csc4n3)cc2)c1 | 16µM* | nt | nt | ? | nt
COc1cccc(Cn2c(=O)n(-c3cc(C)cc(C)c3)c(=O)c3oc4ccccc4c32)c1 | 16µM* | nt | nt | ? | nt
CCCCOc1ccc(-c2cc(C(=O)NNC(=S)NCC)c3ccccc3n2)cc1 | 21µM* | ? | ? | 23µM* | 18µM*
CCCN1CCC2(CC1)C(C#N)=C(N)Oc1c2sc2nc(C)cc(C)c12 | ? | -3 | -11% | ? | -13%
CC(C)NC(=O)COC(=O)c1ccccc1OCC(=O)Nc1ccc(Br)cc1 | -4% | nt | -10% | -57% | -24%
SMILES | TDP1 cell noCPT | IL-1B inflam inh | HT1080 IDH1KD tx | TDP1 cell CPT | HT1080NT lethal
CCCCN(C)CCNC(=O)C1CCN(c2nc3ccc(CC)cc3s2)CC1 | 23µM* | nt | nt | 21µM* | nt
C=CCn1c(SCC(=O)Nc2cc(C)c(Cl)cc2OC)nnc1-c1ccco1 | ? | ? | ? | -15% | ?
CC1=C(C)CS(=O)N(S(=O)(=O)c2ccccc2)C1 (configuration not stated) | 10µM* | -50* | ? | 23µM* | ?
CC1(C)COC(c2coc3ccccc3c2=O)OC1 | -7% | -15 | -5% | 9% | -1%
NC(=O)c1cc(Br)cc(C2CCCCC2)c1O | -21% | -56* | ? | 8% | ?
O=C1/C(=C\c2ccco2)CCC/C1=C\c1ccco1 | ? | -64* | -5% | 16µM* | 9%
Cc1cccc(C(C)(C)C)c1OCCCCN1CCCC1 | 23µM* | -21 | ? | ? | -20%
CC(C)(C)c1cc(OC(=O)c2ccccc2F)ccc1O | ? | -69* | 21µM* | ? | 33µM*
O=C1CSC(=NC2CCCCC2)N1 | 18µM* | -96* | -1% | 23µM* | 1%
COc1ccccc1C(OC(=O)c1cccs1)C(=O)NCc1ccco1 (configuration not stated) | ? | -6 | 11% | 18µM* | 7%
Cc1ccccc1NC(=O)Cc1nc(COC(=O)Cc2c(F)cccc2Cl)cs1 | ? | -9 | 0% | -23% | 0%
COc1cc2nc(NCCCN3CCN(C)CC3)n3nc(-c4ccccc4)nc3c2cc1OC | ? | -110* | ? | ? | 16µM*
CCOc1ccc(S(=O)(=O)NCCC(=O)OCC(=O)c2ccc(NC(C)=O)cc2)cc1 | 0% | 0 | 3% | -3% | 6%
COc1ccc(OC)c(S(=O)(=O)Nc2c(C)cccc2C)c1 | -22% | 0 | 6% | 21% | 0%
CCOc1ccc(-c2ncncc2-c2ccc(OC)cc2)c(O)c1 | ? | ? | -10% | ? | -9%
Cc1ccc(NC(=O)Cn2c(=O)n(CCCS(=O)(=O)C3CCCCC3)c(=O)c3ccccc32)cc1F | -16% | nt | nt | 3% | nt

Assay outcomes deposited in PubChem by National Center for Advancing Translational Sciences (NCATS).
